From PubChem BioAssay (NCATS)
Results filed as inconclusive are left out. Activity calls are given as the source filed them. Calls come from the whole dose curve; as a rule, active = well fitted curve in the direction sought with a large enough effect; inconclusive = small, poorly fitted or top-dose-only effect, or another doubt; inactive = no such curve, though single readings can be large; an effect the other way counts as inactive or inconclusive.

Experiments:
[1] = Quantitative High-Throughput drug screen in 47 multiple myeloma cell lines against the NCATS MIPE library collection: KMS20_JCRB cell viability assay (AID 1918973); note: nearly all actives have a fitted effect of over 45% in size; note: potency is the fitted concentration of half-maximal effect
How it was run: (§1)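 Myeloma cells (500 per well) were exposed to MIPE 4.0 compounds by pin transfer and incubated 48 hours at 37C, 5% CO2. Viability was read as ATP by CellTiter-Glo luminescence, normalised to DMSO (100%) and media-only (0%) wells.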

[2] = Quantitative High-Throughput drug screen in 47 multiple myeloma cell lines against the NCATS MIPE library collection: KMS26_JCRB cell viability assay (AID 1918975); note: nearly all actives have a fitted effect of over 45% in size; note: potency is the fitted concentration of half-maximal effect
How it was run: (§2)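 Luminescent ATP measurement with CellTiter-Glo gives viability, scaled between DMSO-only wells (100%) and media-only wells (0%). Cells, 500 per well, faced library compounds for 48 hours at 37C.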

[3] = Quantitative High-Throughput drug screen in 47 multiple myeloma cell lines against the NCATS MIPE library collection: NCIH929_DSMZ cell viability assay (AID 1918978); note: nearly all actives have a fitted effect of over 35% in size; note: potency is the fitted concentration of half-maximal effect
How it was run: (§3)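 qHTS format: cells plated (500/well), pin-dosed with MIPE 4.0 compounds, kept 48 h at 37 °C. Readout was CellTiter-Glo luminescence, median RLU.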

[4] = Quantitative High-Throughput drug screen in 47 multiple myeloma cell lines against the NCATS MIPE library collection: MM1R_ATCC cell viability assay (AID 1918981); note: nearly all actives have a fitted effect of over 35% in size; note: potency is the fitted concentration of half-maximal effect
How it was run: as §3

[5] = Quantitative High-Throughput drug screen in 47 multiple myeloma cell lines against the NCATS MIPE library collection: LP1_DSMZ cell viability assay (AID 1918982); note: nearly all actives have a fitted effect of over 35% in size; note: potency is the fitted concentration of half-maximal effect
How it was run: as §3

[6] = Quantitative High-Throughput drug screen in 47 multiple myeloma cell lines against the NCATS MIPE library collection: KMS28PE_JCRB cell viability assay (AID 1918983); note: nearly all actives have a fitted effect of over 35% in size; note: potency is the fitted concentration of half-maximal effect
How it was run: as §3

[7] = Quantitative High-Throughput drug screen in 47 multiple myeloma cell lines against the NCATS MIPE library collection: KMS34_JCRB cell viability assay (AID 1918985); note: nearly all actives have a fitted effect of over 40% in size; note: potency is the fitted concentration of half-maximal effect
How it was run: as §3

[8] = Quantitative High-Throughput drug screen in 47 multiple myeloma cell lines against the NCATS MIPE library collection: OPM1_PLB cell viability assay (AID 1918989); note: nearly all actives have a fitted effect of over 40% in size; note: potency is the fitted concentration of half-maximal effect
How it was run: as §3

[9] = Quantitative High-Throughput drug screen in 47 multiple myeloma cell lines against the NCATS MIPE library collection: KMS12PE_JCRB cell viability assay (AID 1918972); note: nearly all actives have a fitted effect of over 30% in size; note: potency is the fitted concentration of half-maximal effect
How it was run: as §2

[10] = Quantitative High-Throughput drug screen in 47 multiple myeloma cell lines against the NCATS MIPE library collection: OCIMY1_PLB cell viability assay (AID 1918979); note: nearly all actives have a fitted effect of over 35% in size; note: potency is the fitted concentration of half-maximal effect
How it was run: as §3

[11] = Quantitative High-Throughput drug screen in 47 multiple myeloma cell lines against the NCATS MIPE library collection: OCIMY5_PLB cell viability assay (AID 1918988); note: nearly all actives have a fitted effect of over 65% in size; note: potency is the fitted concentration of half-maximal effect
How it was run: as §3

[12] = Quantitative High-Throughput drug screen in 47 multiple myeloma cell lines against the NCATS MIPE library collection: KMS21BM_JCRB cell viability assay (AID 1918974); details: ATP luminescence, 48 h; viability: at 45.8 µM (top of the series) unless noted; note: potency is the fitted concentration of half-maximal effect
How it was run: as §1

[13] = Quantitative High-Throughput drug screen in 47 multiple myeloma cell lines against the NCATS MIPE library collection: MMM1_PLB cell viability assay (AID 1918976)
How it was run: as §3

[14] = Quantitative High-Throughput drug screen in 47 multiple myeloma cell lines against the NCATS MIPE library collection: OCIMY7_PLB cell viability assay (AID 1918987); note: nearly all actives have a fitted effect of over 65% in size
How it was run: as §3

[15] = Quantitative High-Throughput drug screen in 47 multiple myeloma cell lines against the NCATS MIPE library collection: SKMM1_PLB cell viability assay (AID 1919863); details: SKMM1 myeloma viability, CellTiter-Glo ATP, 48 h; viability: active compounds read low; note: nearly all actives have a fitted effect of over 35% in size; note: potency is the fitted concentration of half-maximal effect
How it was run: as §3

[16] = Quantitative High-Throughput drug screen in 47 multiple myeloma cell lines against the NCATS MIPE library collection: MOLP8_DSMZ cell viability assay (AID 1918977); note: nearly all actives have a fitted effect of over 45% in size; note: potency is the fitted concentration of half-maximal effect
How it was run: as §3

[17] = Quantitative High-Throughput drug screen in 47 multiple myeloma cell lines against the NCATS MIPE library collection: MM1S_ATCC cell viability assay (AID 1918980); note: potency is the fitted concentration of half-maximal effect; nearly all actives have a fitted effect of over 45% in size
How it was run: as §3

[18] = Quantitative High-Throughput drug screen in 47 multiple myeloma cell lines against the NCATS MIPE library collection: XG6_PLB cell viability assay (AID 1919865); note: nearly all actives have a fitted effect of over 40% in size; note: potency is the fitted concentration of half-maximal effect
How it was run: as §3

[19] = Quantitative High-Throughput drug screen in 47 multiple myeloma cell lines against the NCATS MIPE library collection: U266_ATCC cell viability assay (AID 1919864)
How it was run: as §3

O=c1n(CCCN2CCN(c3cccc(Cl)c3)CC2)nc2ccccn12
inactive: Potency [1] | Potency [2] | Potency [3] | Potency [4] | Potency [5] | Potency [6] | Potency [7] | Potency [8]

CC[C@@H](C)[C@H](NC(=O)[C@H](CC1CCCCC1)NC(=O)c1ccno1)C(=O)N1CCC2(CCc3ccccc32)CC1
active: Potency [10] 16.6 µM | Potency [4] 13.2 µM | Potency [5] 9.35 µM | Potency [7] 7.43 µM | Potency [11] 8.33 µM
inactive: Potency [9] | Potency [8]

O=C(Nc1ccc(F)c(C(F)(F)F)c1)Nc1nnc(-c2ccncc2)s1
active: Potency [13] 5.26 µM | Potency [3] 2.64 µM | Potency [4] 11.8 µM | Potency [5] 3.72 µM | Potency [11] 2.35 µM | Potency [15] 8.33 µM
inactive: Potency [12] | Potency [10] | Potency [14]

CN(C(=O)c1ccc(F)cc1C(F)(F)F)C1CCN(c2nnc(-c3ccnn3C)c3ccccc23)CC1
inactive: Potency [8]
active: Potency [1] 10.5 µM

CCC(C)N(C)C(=O)c1cc2ccccc2c(-c2ccccc2Cl)n1 (configuration not stated)
active: Potency [17] 23.5 µM | Potency [18] 8.33 µM
inactive: Potency [1] | Potency [16] | Potency [3] | Potency [10] | Potency [4] | Potency [5] | Potency [6] | Potency [8]

CC1(C)CNc2cc(NC(=O)c3cccnc3NCc3ccncc3)ccc21
inactive: Potency [10] | Potency [8]
active: Potency [9] 4.18 µM | Potency [4] 20.9 µM | Potency [18] 0.372 µM

Cc1cc([C@@H](C)Nc2ccccc2C(=O)O)c2nc(N3CCOCC3)cc(=O)n2c1
active: viability [12] 15.1% [at 92.2 µM] | Potency [2] 27 µM | Potency [10] 8.55 µM | Potency [17] 9.59 µM | Potency [4] 27 µM | Potency [7] 2.7 µM | Potency [11] 38.2 µM | Potency [8] 17.1 µM | Potency [15] 27 µM | Potency [19] 5.4 µM | Potency [18] 1.91 µM

COc1ccc2nc(S(=O)Cc3ncc(C)c(OC)c3C)[nH]c2c1 (configuration not stated)
inactive: Potency [1] | Potency [2] | Potency [5] | Potency [7] | Potency [11]
active: Potency [3] 10.5 µM | Potency [17] 18.7 µM

Cc1ccc(-n2nc(C(C)(C)C)cc2NC(=O)Nc2ccc(OCCN3CCOCC3)c3ccccc23)cc1
active: Potency [2] 26.4 µM | Potency [13] 20.9 µM | Potency [3] 0.59 µM | Potency [17] 4.18 µM | Potency [11] 20.9 µM | Potency [8] 26.4 µM | Potency [19] 23.5 µM | Potency [18] 3.32 µM
inactive: Potency [10] | Potency [5]

CC(C)OC(=O)C1=CN(C(=O)c2ccc(F)c(F)c2)CC(C)(C)c2c1[nH]c1ccccc21
inactive: Potency [1] | Potency [2] | Potency [16] | Potency [3] | Potency [5] | Potency [7] | Potency [8] | viability [15] 104% | Potency [18]

c1ccc(-c2nn3c(c2-c2ccnc4cc(OCCN5CCOCC5)ccc24)CCC3)nc1
inactive: Potency [1] | Potency [2] | Potency [8] | Potency [18]
active: Potency [13] 26.4 µM | Potency [6] 23.5 µM

CC1(C)SCCN(S(=O)(=O)c2ccc(OCC#CCO)cc2)[C@@H]1C(=O)NO
active: Potency [2] 2.96 µM | Potency [13] 1.87 µM | Potency [5] 16.6 µM | Potency [11] 5.26 µM | Potency [15] 0.118 µM
inactive: Potency [10] | Potency [8]

CCN(c1ccccc1)c1cc(NC)[n+](C)c(C)n1
inactive: Potency [1] | Potency [3] | Potency [10] | Potency [5] | Potency [6] | Potency [18]
active: Potency [12] 0.372 µM | Potency [16] 2.09 µM | Potency [4] 16.6 µM | Potency [7] 26.4 µM | Potency [11] 20.9 µM
